# Assay results as given in PubChem BioAssay.
# Activity calls are given as the source filed them.
# Columns and labels:
# [1] = anti-His antibody binders, primary screen, artefact control for SMM control protein annotation, biochemical, small-molecule microarray, 635 nm fluorescence (AID 1128); conditions: anti-His Alexa647 antibody binding, higher = more signal;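 note: score merges feature fluorescence with signal-to-noise for each printed compound spot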
# [2] = test system: Human papillomavirus type 1a E7 protein (residues 1-88); experiment: HPV1a E7 small-molecule binders, primary screen, biochemical, small-molecule microarray, residues 1-88, 635 nm (AID 1129); conditions: small-molecule microarray binding, fluorescence 635 nm; higher = more signal
# [3] = target: Focal adhesion kinase 1 (Homo sapiens) (UniProt Q05397); experiment: small-molecule microarray binders of FAK, primary screen, biochemical, 635/667 nm fluorescence, BSA, DTT (AID 1130); conditions: PTK2 binding, 635 nm fluorescence, higher = more signal;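 note: composite of spot emission at 667 nm and signal to noise over triplicate slides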
# [4] = test system: Fibrinogen (Alexa647-labelled); experiment: fibrinogen binders on compound microarrays, profiling panel, artefact control for SMM control-protein annotation, biochemical, small-molecule microarray, 635/667 nm fluorescence (AID 1131); conditions: fibrinogen-A647 binding fluorescence, higher = more signal;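 note: z-score merges 667 nm fluorescence with per-spot signal-to-noise over triplicate slides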
# [5] = target: Follistatin (Homo sapiens) (UniProt P19883); experiment: follistatin binders on small-molecule microarrays, primary screen, biochemical, small-molecule microarray, 635/667 nm fluorescence (AID 1132); conditions: FST binding, 635 nm fluorescence, higher = more signal
# [6] = target: Fibroblast growth factor 2 (Homo sapiens) (UniProt P09038); experiment: FGF2 binders on small-molecule microarrays, primary screen, biochemical, small-molecule microarray, 635/667 nm fluorescence (AID 1133); conditions: small-molecule microarray binding, FGF2, fluorescence 635/667; higher = more signal
# [7] = mitochondrial membrane potential change in A549 cells, profiling panel, cell-based, JC-1 fluorescence, basal, 24 h, 100 nL (AID 1138); conditions: higher = more signal;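 note: A549 lung adenocarcinoma cells under basal conditions with no added stimulus; test concentration not given here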
# Lefty1 = Lefty1 binders on small-molecule microarrays, primary screen, biochemical, small-molecule microarray, 635/667 nm fluorescence (AID 1139); conditions: small-molecule microarray binding, fluorescence 635/667; higher = more signal
# [8] = test system: wheat germ agglutinin (Triticum aestivum), Alexa647-labelled; experiment: wheat germ agglutinin binders on compound microarrays, profiling panel, artefact control for SMM control-protein annotation, biochemical, small-molecule microarray, 635/667 nm fluorescence (AID 1140); conditions: WGA-A647 binding, 635 nm fluorescence, higher = more signal;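 note: score merges 667 nm feature emission with signal to noise over triplicate slides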
# [9] = target: Luciferin 4-monooxygenase (Photinus pyralis) (UniProt P08659); experiment: firefly luciferase enzyme inhibitors, primary screen, biochemical, luminescence, purified enzyme, 2006 set (AID 1141); conditions: SteadyGlo luminescence, 30 min, higher = more signal, called active from +8 up or from −8 down;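 note: cell-free assay with purified firefly luciferase at 100 ng per well in PBS; test concentration not given here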
# Chain of Luciferin 4-monooxygenase (Photinus pyralis) (P08659 whole entry, looked up): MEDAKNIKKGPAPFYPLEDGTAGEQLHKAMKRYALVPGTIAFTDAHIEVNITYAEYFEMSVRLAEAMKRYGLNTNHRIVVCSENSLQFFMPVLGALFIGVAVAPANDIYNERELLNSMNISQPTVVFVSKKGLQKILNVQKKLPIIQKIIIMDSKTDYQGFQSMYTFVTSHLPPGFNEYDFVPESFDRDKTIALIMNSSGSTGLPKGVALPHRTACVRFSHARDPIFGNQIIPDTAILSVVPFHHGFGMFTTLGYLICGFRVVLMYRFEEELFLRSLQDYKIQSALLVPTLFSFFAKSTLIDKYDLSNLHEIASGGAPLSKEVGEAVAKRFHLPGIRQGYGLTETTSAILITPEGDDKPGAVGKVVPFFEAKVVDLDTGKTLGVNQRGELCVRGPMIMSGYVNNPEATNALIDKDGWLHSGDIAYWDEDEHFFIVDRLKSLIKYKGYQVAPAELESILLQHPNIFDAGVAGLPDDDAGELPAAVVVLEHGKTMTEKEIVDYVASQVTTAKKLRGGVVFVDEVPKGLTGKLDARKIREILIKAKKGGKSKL
# Chain of Focal adhesion kinase 1 (Homo sapiens) (Q05397 whole entry, looked up): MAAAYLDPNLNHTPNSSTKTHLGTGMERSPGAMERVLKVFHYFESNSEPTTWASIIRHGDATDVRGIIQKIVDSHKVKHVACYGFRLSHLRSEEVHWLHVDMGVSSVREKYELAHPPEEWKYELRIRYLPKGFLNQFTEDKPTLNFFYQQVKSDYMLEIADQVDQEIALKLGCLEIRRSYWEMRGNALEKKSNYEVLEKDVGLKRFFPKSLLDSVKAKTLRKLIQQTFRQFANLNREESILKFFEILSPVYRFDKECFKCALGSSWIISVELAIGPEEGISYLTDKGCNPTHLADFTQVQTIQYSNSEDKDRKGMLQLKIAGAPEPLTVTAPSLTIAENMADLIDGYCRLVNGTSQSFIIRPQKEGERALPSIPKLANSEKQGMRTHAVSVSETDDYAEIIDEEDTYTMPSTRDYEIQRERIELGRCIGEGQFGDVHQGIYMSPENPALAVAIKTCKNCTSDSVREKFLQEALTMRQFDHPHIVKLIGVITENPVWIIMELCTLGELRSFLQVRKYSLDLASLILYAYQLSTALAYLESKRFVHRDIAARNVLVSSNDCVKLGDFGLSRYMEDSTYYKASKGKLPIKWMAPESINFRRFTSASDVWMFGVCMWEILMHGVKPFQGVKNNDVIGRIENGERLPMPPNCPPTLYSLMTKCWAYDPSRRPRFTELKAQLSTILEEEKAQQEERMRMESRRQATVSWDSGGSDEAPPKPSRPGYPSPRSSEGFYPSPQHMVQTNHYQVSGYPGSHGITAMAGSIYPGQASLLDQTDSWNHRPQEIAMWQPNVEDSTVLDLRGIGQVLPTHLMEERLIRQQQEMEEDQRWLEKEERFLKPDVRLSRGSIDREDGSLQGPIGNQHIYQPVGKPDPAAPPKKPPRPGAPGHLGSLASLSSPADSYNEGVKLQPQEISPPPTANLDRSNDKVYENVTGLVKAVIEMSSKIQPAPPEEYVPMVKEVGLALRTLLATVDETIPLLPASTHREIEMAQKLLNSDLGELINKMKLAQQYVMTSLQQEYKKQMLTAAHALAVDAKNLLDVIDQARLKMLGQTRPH
# Chain of Follistatin (Homo sapiens) (P19883 whole entry, looked up): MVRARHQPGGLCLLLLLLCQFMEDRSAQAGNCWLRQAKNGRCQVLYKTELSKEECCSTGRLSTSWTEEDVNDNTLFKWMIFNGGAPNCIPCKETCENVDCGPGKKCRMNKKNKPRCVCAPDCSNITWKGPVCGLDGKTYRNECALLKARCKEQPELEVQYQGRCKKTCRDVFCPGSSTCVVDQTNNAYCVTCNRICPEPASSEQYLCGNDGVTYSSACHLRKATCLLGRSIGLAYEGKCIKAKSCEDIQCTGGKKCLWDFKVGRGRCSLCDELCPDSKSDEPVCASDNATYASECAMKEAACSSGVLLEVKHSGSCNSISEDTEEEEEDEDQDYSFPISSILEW
# Chain of Fibroblast growth factor 2 (Homo sapiens) (P09038 whole entry, looked up): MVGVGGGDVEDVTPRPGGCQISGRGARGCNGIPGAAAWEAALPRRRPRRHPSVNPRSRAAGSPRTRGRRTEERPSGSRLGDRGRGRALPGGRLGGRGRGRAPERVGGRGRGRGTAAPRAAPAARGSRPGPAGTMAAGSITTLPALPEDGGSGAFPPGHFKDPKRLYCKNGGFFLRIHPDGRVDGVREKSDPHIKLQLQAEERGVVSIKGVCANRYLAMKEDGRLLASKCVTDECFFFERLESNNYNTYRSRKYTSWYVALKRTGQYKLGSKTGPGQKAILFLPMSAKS
Compound,composite z-score [1],composite z-score [2],composite z-score [3],composite z-score [4],composite z-score [5],composite z-score [6],z-score [7],composite z-score (Lefty1),composite z-score [8],z-score [9]
CCOC(=O)C[C@H]1[C@H](OC(=O)Cc2ccc3c(c2)OCO3)[C@@H](NC(=O)Cc2ccc(OC)cc2)c2cc(OCCCO)ccc2N1C(=O)Cc1ccc(OC)cc1,0.247,0.173,-0.113,0.239,-0.147,-0.0689,1.39,0.0681,-0.002,-0.127 (inactive)
C=CCNC(=O)[C@H]1[C@@H]2C(=O)O[C@@H](c3ccccc3)[C@@H](c3ccccc3)N2[C@@H](c2ccc(OCCO)cc2)[C@]12C(=O)Nc1ccc(C#CC3(O)CCCCCC3)cc12,1.26,1.18,0.358,0.932,1.14,1.13,0.38,1.3,0.651,-1.96 (inactive)
COC(=O)[C@@]1(Cc2ccccc2)[C@H]2c3cc(C(=O)N4CCCC4)n(Cc4ccc(OC)c(OC)c4)c3C[C@H]2CN1C(=O)c1ccccc1,0.682,1.27,0.916,1.03,0.528,-0.502,1.99,-0.115,0.863,2.75 (inactive)
CC(C)C(CO)N1C(=O)[C@@H]2C3C(=O)OCCC/C=C\[C@H]3OC23C=CCN(Cc2ccccc2)C(=O)[C@@H]13 (stereo not given in full),-1.18,-0.359,-0.0926,-2.51,-0.908,-0.591,1.21,-0.524,-1.2,-0.59 (inactive)
C=C(COC)C(=O)CC[C@@H](OC(=O)c1ccccc1-c1ccccc1C(=O)O)c1ccc(OCCO)cc1,-0.0978,-0.0905,-0.0142,-1.48,1.45,1.42,0.0645,1.48,0.595,-3.04 (inactive)
COC(=O)[C@@]1(Cc2ccccc2)[C@H]2c3cc(C(=O)N(C)C)n(Cc4ccc(C(F)(F)F)nc4)c3C[C@H]2CN1C(=O)c1ccccc1,0.0389,1.29,0.74,1.01,0.714,-0.428,0.353,-0.655,0.736,2.32 (inactive)
COC(=O)[C@@]1(Cc2ccc(OC)cc2)[C@H]2c3cc(C(=O)N(C)C)[nH]c3C[C@H]2CN1C(=O)c1ccccc1,0.279,-0.154,0.0999,0.804,-0.205,-0.738,0.638,-0.275,0.895,0.0806 (inactive)
COC(=O)[C@H](Cc1ccc(O)cc1)N[C@@H](/C=C/C1CC1)[C@H](O)Cc1ccccc1,0.257,-0.506,-0.408,-0.785,0.156,0.0843,0.091,0.389,-0.185,0.209 (inactive)
COc1ccc([Si](C)(C)[C@H]2[C@H](CCO)O[C@@]3(C(=O)N(Cc4cccc(N(C=O)c5ccccc5)c4)c4ccccc43)[C@@H]2C)cc1,0.911,1.19,-0.048,0.777,0.832,0.886,0.837,1.05,0.259,0.281 (inactive)
CC1CC/C=C\[C@H]2OC34C=CCN(c5ccc(Cl)cc5)C(=O)[C@H]3N(CCCCCCO)C(=O)[C@]4(C)C2C(=O)O1 (stereo not given in full),0.867,-0.629,-0.487,-0.87,-0.518,-0.662,1,-0.629,-0.988,-1.55 (inactive)
COC(=O)C(CC#Cc1ccc2c(c1)[C@]1(C(=O)N2)[C@H](C(=O)NC[C@H](O)c2ccccc2)[C@H]2C(=O)O[C@H](c3ccccc3)[C@H](c3ccccc3)N2[C@@H]1c1ccccc1OCCO)C(=O)OC,2.68,1.23,0.289,0.478,1.25,1.56,-0.693,0.221,1.09,0.742 (inactive)
COC(=O)[C@@]1(Cc2ccc(F)cc2)[C@H]2c3cc(C(=O)N(C)C)n(CCc4ccc(O)c(O)c4)c3C[C@H]2CN1C(=O)c1ccccc1,-0.0012,1.18,0.512,0.823,-0.123,-0.72,0.987,-0.08,0.528,0.569 (inactive)
O=C(NCC(O)CO)[C@@]1(CCS(=O)(=O)c2ccccc2)N=C(c2ccc(OCCCO)cc2)O[C@H]1c1ccccc1 (stereo not given in full),1.9,1.23,1.38,0.993,1.33,-0.0831,-0.503,-1.02,0.762,-0.845 (inactive)
CN(C)CCCC[C@@H]1NC(=O)[C@H]2C[C@@H](C(=O)O)[C@@H](c3ccc(O)cc3)N2C1=O,3.85,1.31,1.99,1.04,1.52,1.83,-0.447,1.63,1.65,-0.367 (inactive)
C=C(CCCC)/C(=C/C[C@H](OC(=O)c1ccncc1)c1ccccc1OCCO)c1cc(C(=O)OC)ccc1OC,2.75,0.488,0.0357,0.013,0.95,0.969,2.03,0.979,-0.0208,-0.776 (inactive)
COC(=O)C[C@H]1O[C@@]2(C[C@@H]1[Si](C)(C)C)C(=O)N(C)c1ccccc12,0.324,0.643,-0.203,0.78,0.501,0.0172,1.63,0.453,0.0729,-1.85 (inactive)

Compound,composite z-score [1],composite z-score [2],composite z-score [3],composite z-score [4],composite z-score [5],composite z-score [6],z-score [7],composite z-score (Lefty1),composite z-score [8],z-score [9]
C=C(CCCC)C(=O)CC[C@H](OC(=O)c1ccccc1-c1ccccc1C(=O)O)c1ccc(OCCO)cc1,0.321,0.632,-0.0609,0.0905,0.571,1.26,0.128,1.1,0.708,-1.95 (inactive)
CN1C(=O)C2C=CC(C(O)c3ccc(-c4ccccc4)s3)N(NC(=O)OC(C)(C)C)C2C1=O (stereo not given),0.847,1.14,0.154,1.04,0.807,0.498,0.237,-0.0773,0.904,0.626 (inactive)
CCOC(=O)C1=CC[C@@H](c2ccc(OC)cc2)N(S(=O)(=O)c2ccc(C)cc2)[C@H]1CC,1.17,1.22,0.493,0.993,0.995,0.873,2.69,0.689,0.902,1.24 (inactive)
COCCOC(=O)N1C(=O)[C@@]2(c3cc(C#Cc4ccc(OC)cc4)ccc31)[C@H](c1ccc(OCCO)cc1)N1[C@H](c3ccccc3)[C@H](c3ccccc3)OC(=O)[C@H]1[C@@H]2C(=O)NC[C@H](O)c1ccccc1,1.2,1.17,1.32,0.941,1.33,1.19,-0.936,0.979,1.05,-0.563 (inactive)
[N-]=[N+]=Nc1ccccc1C[C@@]1(C(=O)NCc2ccccc2)N=C(c2ccc(OCCCO)cc2)O[C@@H]1c1ccccc1N=[N+]=[N-],1.27,1.17,0.268,0.664,1.32,0.32,0.197,-0.0327,1.03,-2.56 (inactive)
COc1ccc(NN2C(C(O)c3ccc(I)cc3)C=CC3C(=O)N(C4CCCCC4)C(=O)C32)cc1 (stereo not given),0.698,1.23,-0.0558,0.951,1.3,0.366,0.119,0.946,1.22,1.29 (inactive)
CC(C)c1nc2cc(Br)ccc2c(=O)o1,0.405,0.854,0.224,0.871,0.296,-0.357,0.48,-0.0283,0.834,0.672 (inactive)
CN(C)C(=O)[C@@]1(Cc2ccccc2CN=[N+]=[N-])COC(c2ccc(OCCCO)cc2)=N1,1.81,1.15,0.652,0.949,-0.0539,-0.572,1.43,-0.42,0.603,1.15 (inactive)
CC(C)N1C(=O)c2ccccc2[C@](C)(C(=O)NCC(F)(F)F)[C@@H]1c1ccc(CO)cc1,-0.851,-0.432,-0.749,-1.07,-1.02,-0.337,0.607,-1.5,0.594,-1.17 (inactive)
C=C1C(=O)C=C2CN(C(=O)c3ccccc3)[C@@](Cc3ccc(OC)cc3)(C(=O)OC)[C@@H]12,1.07,1.26,0.408,1.02,1.29,-0.0686,-0.322,0.381,1.13,3.22 (inactive)
O=C1C[C@]2(c3ccc([N+](=O)[O-])cc3)C(=O)N(C3CC3)c3cc(CO)ccc3[C@H]2N1C1CCCCC1,-0.268,-0.115,0.0202,-0.408,-0.0193,0.173,-0.22,-0.0446,0.0523,0.277 (inactive)
O=C(NCc1ccccc1)[C@@H]1c2ccccc2C(=O)N(Cc2cc(C(F)(F)F)cc(C(F)(F)F)c2)[C@H]1c1ccc(CO)cc1,0.618,1.14,0.576,0.638,1.36,1.06,0.473,0.991,0.452,1.14 (inactive)
C=C(C)[C@@H]1CC=C(C(O)C2C=CC3C(=O)N(c4ccccc4)C(=O)C3N2Nc2ccc([N+](=O)[O-])cc2)CC1 (stereo not given in full),0.594,1.27,0.0881,0.995,1.15,0.269,-1.55,1.41,0.963,0.158 (inactive)
O=C1C[C@@](C(=O)NCc2ccccc2)(c2ccc([N+](=O)[O-])cc2)[C@@H](c2ccc(CO)cc2)N1C1CCCCC1,1.25,1.15,1.02,0.955,1.12,1.05,0.966,0.294,0.706,-0.238 (inactive)
COC(=O)[C@@]1(Cc2ccc(F)cc2)[C@H]2c3cc(C(=O)N4CCCC4)n(Cc4cc(F)cc5c4OCOC5)c3C[C@H]2CN1C(=O)c1ccccc1,1.93,-0.0867,-0.225,0.947,0.906,-0.796,1.8,0.348,0.755,2.74 (inactive)
CCCC=C(CCC)[C@@H](NC(=O)OCC(C)C)c1ccc(C(=O)OC)cc1,0.403,0.717,1.16,0.441,-0.133,0.462,0.744,0.704,0.0477,2.34 (inactive)
